Assay results as given in PubChem BioAssay AID1159580 (chemical genetic matrix, 2015).
Among all 5,500 compounds or so, about 2,000 (36%) were called active. Roughly 18% stayed inconclusive and do not appear here. Cut-off read from the data, not from the text of the source: active = normalized growth mostly below about 0.91 (no sharp cut-off); inconclusive = no clear call, values can overlap the other calls; inactive = mostly above about 0.92. This is one part of the list.

Test: chemical genetic growth profiling, strain panel (AID 1159580);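 note: tested at 20 µM; growth read once vehicle control cultures reached saturation at 30 °C; 1 = growth at the plate median or of vehicle wells; lower values mean less growth of the strain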
Conditions: S. cerevisiae deletion strains, growth OD
[1] = locus YAL013W, strain DEP1, stronger effect = lower value
[2] = locus YBR229C, strain ROT2, stronger effect = lower value
[3] = locus YDL101C, strain DUN1, stronger effect = lower value
[4] = locus YDR150W, strain NUM1, stronger effect = lower value
[5] = locus YEL061C, strain CIN8, stronger effect = lower value
[6] = locus YGR078C, strain PAC10, stronger effect = lower value
[7] = locus YHR030C, strain SLT2, stronger effect = lower value
[8] = locus YHR087W, strain rtc3, stronger effect = lower value
[9] = locus YJR043C, strain POL32, stronger effect = lower value
[10] = locus YJR075W, strain HOC1, stronger effect = lower value
[11] = locus YLR039C, strain RIC1, stronger effect = lower value
[12] = locus YLR058C, strain SHM2 (second series), stronger effect = lower value
[13] = locus YLR085C, strain ARP6, stronger effect = lower value
[14] = locus YLR262C, strain YPT6, stronger effect = lower value
[15] = locus YML094W, strain GIM5, stronger effect = lower value
[16] = locus YMR219W, strain ESC1, stronger effect = lower value
[17] = locus YMR263W, strain SAP30, stronger effect = lower value
[18] = locus YMR307W, strain GAS1, stronger effect = lower value
[19] = locus YNL153C, strain GIM3, stronger effect = lower value
[20] = locus YNL298W, strain CLA4 (second series), stronger effect = lower value
[21] = locus YNL322C, strain KRE1, stronger effect = lower value
[22] = locus YNR030W, strain Alg12, stronger effect = lower value
[23] = locus YPL055C, strain LGE1, stronger effect = lower value
[24] = locus YPL241C, strain CIN2, stronger effect = lower value
[25] = locus YPR135W, strain CTF4, stronger effect = lower value

Measured: normalized growth

Ic1ccc(I)s1
inactive: [1] 1.03 | [2] 1 | locus YCL061C, strain MRC1, stronger effect = lower value 1.03 | [3] 1.01 | [4] 1.02 | [5] 1.04 | [6] 1.02 | [7] 1.22 | [8] 1 | locus YJL187C, strain SWE1, stronger effect = lower value 1.01 | [9] 1.04 | [10] 1.02 | locus YKL190W, strain CNB1, stronger effect = lower value 1.01 | [11] 1.18 | [12] 0.999 | [13] 1.01 | [14] 1.16 | [15] 1.02 | [16] 1.01 | [17] 1 | [18] 1.12 | locus YNL128W, strain TEP1, stronger effect = lower value 1 | [19] 1.01 | [20] 1.04 | [21] 1.01 | [22] 1.04 | [23] 1.03 | [24] 1.06 | [25] 1.11

O=C1O/C(=C/Br)CCC1c1cccc2ccccc12 (stereo unspecified)
inactive: [1] 0.952 | locus YAL040C, strain CLN3, stronger effect = lower value 1 | locus YER002W, strain NOP16, stronger effect = lower value 1.01 | [17] 0.989 | locus YNL197C, strain WHI3, stronger effect = lower value 0.947 | [23] 0.922 | [24] 0.998
active: [19] 0.6 | locus YNL175C, strain NOP13, stronger effect = lower value 0.61 | locus YNL224C, strain SQS1, stronger effect = lower value 0.771 | locus YOR083W, strain WHI5 (second series), stronger effect = lower value 0.775

COc1cccc(OC)c1C(C)(O)C(OC)OC (stereo unspecified)
inactive: [1] 0.996 | [2] 0.989 | [3] 0.999 | [4] 1.02 | [5] 1.01 | [6] 1 | [7] 1.05 | [8] 1.03 | [9] 1.01 | [10] 1 | [11] 1.02 | [12] 1.02 | [13] 1.03 | [14] 1.01 | [15] 0.997 | [16] 1 | [17] 0.941 | [18] 0.98 | [19] 0.994 | [20] 1.05 | [21] 1.01 | [22] 1.02 | [23] 1.03 | [24] 1.02 | [25] 1.09

O=C(N/C=C/c1ccsc1)Nc1cc(C(F)(F)F)cc(C(F)(F)F)c1
active: locus YDL214C, strain PRR2, stronger effect = lower value 0.643 | locus YDR477W, strain SNF1, stronger effect = lower value 0.61 | locus YER123W, strain YCK3, stronger effect = lower value 0.44 | locus YER133W, strain GLC7, stronger effect = lower value 0.63 | locus YFR019W, strain FAB1, stronger effect = lower value 0.639 | locus YGR040W, strain KSS1, stronger effect = lower value 0.613 | locus YGR052W, strain FMP48, stronger effect = lower value 0.33 | locus YGR092W, strain DBF2, stronger effect = lower value 0.254 | [7] 0.426 | locus YHR079C, strain IRE1, stronger effect = lower value 0.457 | locus YHR082C, strain KSP1, stronger effect = lower value 0.393 | locus YHR205W, strain SCH9, stronger effect = lower value 0.516 | locus YJL095W, strain BCK1, stronger effect = lower value 0.505 | locus YJL157C, strain FAR1, stronger effect = lower value 0.676 | locus YJR066W, strain TOR1 (second series), stronger effect = lower value 0.507 | locus YKL048C, strain ELM1, stronger effect = lower value 0.726 | locus YKL067W, strain YNK1, stronger effect = lower value 0.587 | locus YKL101W, strain HSL1, stronger effect = lower value 0.387 | locus YKL203C, strain TOR2, stronger effect = lower value 0.58 | locus YLR113W, strain HOG1, stronger effect = lower value 0.315 | locus YLR133W, strain CKI1, stronger effect = lower value 0.597 | locus YLR403W, strain SFP1, stronger effect = lower value 0.444 | locus YML070W, strain DAK1, stronger effect = lower value 0.361 | locus YMR205C, strain PFK2 (second series), stronger effect = lower value 0.672 | locus YNL020C, strain ARK1, stronger effect = lower value 0.541 | locus YNL183C, strain NPR1, stronger effect = lower value 0.309 | locus YNL307C, strain MCK1 (second series), stronger effect = lower value 0.41 | locus YOL136C, strain PFK27, stronger effect = lower value 0.555 | locus YOR231W, strain MKK1, stronger effect = lower value 0.507 | locus YPL031C, strain PHO85, stronger effect = lower value 0.417 | locus YPL153C, strain RAD53, stronger effect = lower value 0.345 | locus YPL204W, strain HRR25, stronger effect = lower value 0.434 | locus YPL256C, strain CLN2, stronger effect = lower value 0.444
inactive: locus YAR019C, strain CDC15, stronger effect = lower value 0.968 | locus YBL105C, strain PKC1, stronger effect = lower value 0.967 | locus YBR135W, strain CKS1, stronger effect = lower value 0.974 | locus YBR136W, strain MEC1, stronger effect = lower value 0.989 | locus YBR160W, strain CDC28, stronger effect = lower value 0.976 | locus YDL017W, strain CDC7, stronger effect = lower value 0.98 | locus YDL028C, strain MPS1, stronger effect = lower value 0.979 | [3] 0.995 | locus YDL108W, strain KIN28, stronger effect = lower value 0.987 | locus YDL132W, strain cdc53, stronger effect = lower value 0.983 | locus YDR052C, strain DBF4, stronger effect = lower value 0.98 | locus YDR054C, strain cdc34, stronger effect = lower value 0.958 | locus YDR226W, strain ADK1, stronger effect = lower value 0.98 | locus YFL009W, strain cdc4, stronger effect = lower value 0.977 | locus YFL029C, strain CAK1, stronger effect = lower value 0.98 | locus YFR003C, strain YPI1, stronger effect = lower value 0.979 | locus YFR028C, strain CDC14, stronger effect = lower value 0.97 | locus YIL147C, strain SLN1, stronger effect = lower value 0.981 | locus YJL128C, strain PBS2, stronger effect = lower value 0.873 | locus YJR016C, strain ILV3, stronger effect = lower value 0.977 | locus YJR066W, strain TOR1, stronger effect = lower value 0.507 | locus YKL193C, strain SDS22, stronger effect = lower value 0.979 | locus YMR001C, strain CDC5, stronger effect = lower value 0.976 | locus YMR277W, strain FCP1, stronger effect = lower value 0.966 | locus YNL006W, strain LST8, stronger effect = lower value 0.979 | locus YNL161W, strain CBK1, stronger effect = lower value 0.976 | locus YNL207W, strain RIO2, stronger effect = lower value 0.976 | locus YNL222W, strain SSU72, stronger effect = lower value 0.974 | locus YOL078W, strain AVO1, stronger effect = lower value 0.984 | locus YOR061W, strain CKA2, stronger effect = lower value 0.726 | locus YOR119C, strain RIO1, stronger effect = lower value 0.719 | locus YOR329C, strain SCD5, stronger effect = lower value 0.981 | locus YPL209C, strain IPL1, stronger effect = lower value 0.968 | locus YPR025C, strain CCL1, stronger effect = lower value 0.98 | locus YPR106W, strain ISR1, stronger effect = lower value 0.971 | locus YPR111W, strain DBF20, stronger effect = lower value 0.958 | strain NNK1, stronger effect = lower value 0.969 | strain TSCII, stronger effect = lower value 0.973
